PubChem BioAssay
The source made the active and inactive calls.

How the values were obtained:
[1] = E. coli DRC41 culture turbidity changes, primary screen, E. coli filamentation inducer project, strain DRC41, OD650, 48 h (AID 1152);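 further: E. coli MC1000 strain DRC41 lacking acrAB efflux pump and sulA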; conditions: E. coli DRC41 (acrAB sulA), higher = more signal, called active from +8 up or from −8 down
[2] = small-molecule binders of probe aLefty1, primary screen, biochemical, small-molecule microarray, 635/667 nm fluorescence (AID 1153); conditions: higher = more signal;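 further: score merges spot fluorescence with signal-to-noise ratio from the scanned slide images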
[3] = PSAC antagonists in infected red cells, primary screen, cell-based, P. falciparum Indochina, OD700, 1 h (AID 1154); conditions: P. falciparum Indochina infected RBC osmotic lysis, higher = more signal, called active from +8 up or from −8 down
[4] = PSAC antagonists in infected red cells, primary screen, cell-based, P. falciparum Indochina, OD700, 2 h (AID 1155);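 further: lysis reports solute entry through the parasite surface anion channel PSAC; channel blockers reduce lysis of infected cells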; conditions: P. falciparum Indochina infected erythrocytes, osmotic lysis OD700; higher = more signal, called active from +8 up or from −8 down
[5] = osmotic lysis modulators in infected erythrocytes, primary screen, PSAC antagonist project, cell-based, P. falciparum Indochina, OD700, 3 h (AID 1156); conditions: higher = more signal, called active from +8 up or from −8 down
[6] = PSAC antagonists in infected red cells, primary screen, cell-based, P. falciparum Indochina, OD700, 18 h (AID 1157); conditions: P. falciparum Indochina infected erythrocytes, osmotic lysis OD700, 18 h; higher = more signal, called active from +8 up or from −8 down
[7] = modulators of S6 phosphorylation in cells, primary screen, cell-based, A549, cytoblot, luminescence, serum-stimulated (AID 1158); conditions: A549 phospho-S6 cytoblot, 5 h, higher = more signal;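 further: serum-stimulated A549 lung adenocarcinoma cells; signal is phosphorylated S6 detected by cytoblot immunostaining with HRP secondary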
[8] = biological target: NADPH oxidase 2 (Homo sapiens) (UniProt P04839); assay: NOX2-dependent H2O2 signal modulators, primary screen, NOX inhibitor project, cell-based, HEK293-NOX2, PMA-stimulated, Amplex Red fluorescence (AID 1159); conditions: 45 min, higher = more signal, called active from +8 up or from −8 down; further: test concentration not given here
[9] = biological target: NADPH oxidase 4 (Homo sapiens) (UniProt Q9NPH5); assay: NOX4-dependent H2O2 signal modulators, primary screen, NOX inhibitor project, cell-based, HEK293-NOX4, tetracycline-induced, Amplex Red fluorescence (AID 1160); conditions: 45 min, higher = more signal, called active from +8 up or from −8 down
[10] = biological target: NADPH oxidase 5 (Homo sapiens) (UniProt Q96PH1); assay: NOX5-dependent H2O2 signal modulators, primary screen, NOX inhibitor project, cell-based, HEK293-NOX5, Amplex Red fluorescence (AID 1161); conditions: HEK293-NOX5, ionomycin, 45 min, higher = more signal
[11] = A549 cell viability effects, profiling panel, calcein-AM fluorescence, 48 h, basal (AID 1162); conditions: higher = more signal; further: test concentration not given here
[12] = adipocyte viability effects, profiling panel, cell-based, 3T3-L1 adipocytes, calcein-AM fluorescence, 48 h, basal (AID 1163); conditions: 3T3-L1 adipocytes viability, higher = more signal; further: test concentration not given here
[13] = HepG2 cell viability effects, profiling panel, calcein-AM fluorescence, 48 h, basal (AID 1164); conditions: higher = more signal; further: test concentration not given here
[14] = MM1S cell viability effects, profiling panel, calcein-AM fluorescence, 48 h, basal (AID 1165); conditions: higher = more signal;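 further: viability of MM1S multiple myeloma cells under basal unstimulated conditions; test concentration not given here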
[15] = basal RPMI8226 viability, no added stimulus, profiling panel, cell-based, calcein-AM fluorescence, 48 h, PK04 Diversity Set (AID 1166); conditions: RPMI8226 myeloma viability, higher = more signal;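 further: cells grown under basal conditions without added stimulus; test concentration not given here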
[16] = basal HepG2 mitochondrial membrane potential changes, profiling panel, cell-based, JC-1 fluorescence, 24 h, 100 nL compound (AID 1167); conditions: higher = more signal; further: test concentration not given here
[17] = basal 3T3-L1 adipocyte mitochondrial potential changes, profiling panel, cell-based, JC-1 fluorescence, 3T3-L1 adipocytes, 24 h, 100 nL compound (AID 1168); conditions: JC-1 mitochondrial fluorescence, higher = more signal, called active from +8 up or from −8 down; further: test concentration not given here
[18] = basal RPMI8226 mitochondrial membrane potential changes, profiling panel, cell-based, JC-1 fluorescence, 24 h, 100 nL compound (AID 1169); conditions: RPMI8226 myeloma, JC-1 mitochondrial potential fluorescence, higher = more signal; further: test concentration not given here
[19] = basal MM1S mitochondrial membrane potential changes, profiling panel, cell-based, JC-1 fluorescence, 24 h, 100 nL compound (AID 1170); conditions: higher = more signal; further: test concentration not given here
[20] = A549 lung cancer cell viability effects, profiling panel, resazurin fluorescence, 24 h, PK04 Diversity Set (AID 1171); conditions: higher = more signal, called active from +8 up or from −8 down; further: test concentration not given here

Chain of NADPH oxidase 2 (Homo sapiens) (P04839 whole entry, looked up): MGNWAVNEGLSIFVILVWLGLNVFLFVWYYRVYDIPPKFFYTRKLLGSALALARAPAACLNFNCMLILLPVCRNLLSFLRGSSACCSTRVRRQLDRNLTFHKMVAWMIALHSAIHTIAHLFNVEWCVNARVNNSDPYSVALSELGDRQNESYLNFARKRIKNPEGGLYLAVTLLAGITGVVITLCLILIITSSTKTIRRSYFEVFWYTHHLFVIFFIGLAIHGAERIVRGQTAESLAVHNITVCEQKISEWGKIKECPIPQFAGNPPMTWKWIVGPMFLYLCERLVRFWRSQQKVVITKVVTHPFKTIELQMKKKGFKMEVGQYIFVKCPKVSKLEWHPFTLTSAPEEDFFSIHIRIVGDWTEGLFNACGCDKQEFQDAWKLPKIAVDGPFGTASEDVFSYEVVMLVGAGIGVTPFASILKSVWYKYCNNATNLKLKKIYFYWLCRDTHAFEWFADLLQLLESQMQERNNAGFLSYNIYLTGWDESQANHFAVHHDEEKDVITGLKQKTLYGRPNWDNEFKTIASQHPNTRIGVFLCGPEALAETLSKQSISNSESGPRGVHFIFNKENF
Chain of NADPH oxidase 4 (Homo sapiens) (Q9NPH5 whole entry, looked up): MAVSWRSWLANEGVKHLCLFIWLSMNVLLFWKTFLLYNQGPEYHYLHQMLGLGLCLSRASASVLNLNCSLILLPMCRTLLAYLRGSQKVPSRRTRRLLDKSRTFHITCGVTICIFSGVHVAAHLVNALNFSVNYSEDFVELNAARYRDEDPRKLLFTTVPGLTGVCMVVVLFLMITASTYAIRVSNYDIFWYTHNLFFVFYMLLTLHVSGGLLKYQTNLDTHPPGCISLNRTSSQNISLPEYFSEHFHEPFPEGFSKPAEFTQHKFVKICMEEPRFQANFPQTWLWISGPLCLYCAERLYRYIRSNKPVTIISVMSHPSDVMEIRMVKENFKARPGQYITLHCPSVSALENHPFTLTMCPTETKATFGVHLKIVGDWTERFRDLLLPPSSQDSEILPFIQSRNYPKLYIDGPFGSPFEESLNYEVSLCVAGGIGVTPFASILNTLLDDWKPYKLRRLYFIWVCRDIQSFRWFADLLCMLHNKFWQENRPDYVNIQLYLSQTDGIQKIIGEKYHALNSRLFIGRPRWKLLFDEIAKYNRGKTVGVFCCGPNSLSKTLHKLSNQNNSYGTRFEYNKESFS
Chain of NADPH oxidase 5 (Homo sapiens) (Q96PH1 whole entry, looked up): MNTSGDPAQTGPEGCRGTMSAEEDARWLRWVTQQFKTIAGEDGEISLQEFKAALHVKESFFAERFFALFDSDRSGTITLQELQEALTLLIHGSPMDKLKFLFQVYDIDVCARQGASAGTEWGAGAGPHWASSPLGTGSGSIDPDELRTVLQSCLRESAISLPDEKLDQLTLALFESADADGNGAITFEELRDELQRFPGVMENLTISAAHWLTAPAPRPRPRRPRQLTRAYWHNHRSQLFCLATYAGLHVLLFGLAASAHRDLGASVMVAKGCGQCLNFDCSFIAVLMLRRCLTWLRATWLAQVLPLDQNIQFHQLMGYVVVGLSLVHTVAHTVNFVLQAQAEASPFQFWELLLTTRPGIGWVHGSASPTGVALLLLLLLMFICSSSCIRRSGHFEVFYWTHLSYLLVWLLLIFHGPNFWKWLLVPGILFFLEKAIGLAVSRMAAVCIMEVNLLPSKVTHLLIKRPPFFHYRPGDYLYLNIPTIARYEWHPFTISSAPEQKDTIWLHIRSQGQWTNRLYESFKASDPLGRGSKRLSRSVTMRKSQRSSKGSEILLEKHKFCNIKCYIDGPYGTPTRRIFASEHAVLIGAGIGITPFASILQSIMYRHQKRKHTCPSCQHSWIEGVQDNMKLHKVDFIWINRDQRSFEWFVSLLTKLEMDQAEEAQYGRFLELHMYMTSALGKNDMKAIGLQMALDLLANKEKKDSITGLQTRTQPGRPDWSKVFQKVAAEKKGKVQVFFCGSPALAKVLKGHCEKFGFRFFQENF

SMILES	z-score [1]	composite z-score [2]	z-score [3]	z-score [4]	z-score [5]	z-score [6]	z-score [7]	z-score [8]	z-score [9]	z-score [10]	z-score [11]	z-score [12]	z-score [13]	z-score [14]	z-score [15]	z-score [16]	z-score [17]	z-score [18]	z-score [19]	z-score [20]
CC1C2C(CCCO)=CC(C3C(=O)N(C)C(=O)C23)N1Cc1cccc(OC(F)(F)F)c1 (stereo not given)	0.337 (inactive)	-0.0083	1.38 (inactive)	0.938 (inactive)	1.07 (inactive)	0.528 (inactive)	1.04	0.733 (inactive)	-0.702 (inactive)	0.455	-0.45	0.924	-0.399	-0.83	-0.423	0.779	0.0323 (inactive)	0.258	0.675	-0.791 (inactive)
C=CCC(OC(C)=O)[C@@H]1[C@@H](N(Cc2cccc3ccccc23)C(=O)c2ccc(C)cc2)c2cc(OCCCO)ccc2N1C(=O)Cc1ccc2ccccc2c1 (stereo not given in full)	2.62 (inactive)	0.167	0.483 (inactive)	-0.407 (inactive)	-0.419 (inactive)	-1.2 (inactive)	2.14	-2.56 (inactive)	1.08 (inactive)	2.41	0.396	1.05	1.55	0.83	0.986	3.54	0.598 (inactive)	0.152	-0.984	0.433 (inactive)
CN1C(=O)C2CC=C(C3=CCO[C@@H]3[C@H]3CCCN3S(=O)(=O)c3ccccc3[N+](=O)[O-])CC2C1=O (stereo not given in full)	-0.62 (inactive)	-0.191	5.38 (inactive)	0.672 (inactive)	-0.604 (inactive)	-0.0627 (inactive)	-0.307	0.278 (inactive)	1.22 (inactive)	0.32	-0.477	0.102	0.302	-0.355	-0.0289	-1.25	-0.655 (inactive)	-0.12	-0.242	0.47 (inactive)
O=C(c1ccccc1)N1Cc2ccccc2C[C@@]2(N=C(c3ccc(OCCCO)cc3)O[C@H]2c2ccccc2)C1=O	-0.702 (inactive)	0.149	6.6 (inactive)	1.66 (inactive)	2.54 (inactive)	0.937 (inactive)	-0.221	1.21 (inactive)	-0.172 (inactive)	-0.693	-1.12	0.862	-1.18	-3.31	-4.05	-1.68	0.471 (inactive)	-1.25	-2.14	-2.63 (inactive)
CC(C)(C)OC(=O)CC[C@@]1(C(N)=O)N=C(c2ccc(OCCCO)cc2)O[C@@H]1c1ccccc1CN=[N+]=[N-]	-0.216 (inactive)	0.997	23.4 (active)	5.68 (inactive)	-1.49 (inactive)	0.739 (inactive)	0.0301	1.11 (inactive)	1.09 (inactive)	0.369	0.105	-0.288	0.886	0.0855	0.116	-1.08	-0.216 (inactive)	0.698	-0.829	0.112 (inactive)
COCCCNC(=O)[C@@]1(Cc2ccccc2I)c2ccccc2C(=O)N(C2CCCCC2)[C@H]1c1ccc(CO)cc1	0.0773 (inactive)	0.293	8.09 (active)	0.695 (inactive)	2.44 (inactive)	0.623 (inactive)	0.453	0.392 (inactive)	-1.2 (inactive)	-3.06	-0.126	0.2	-0.335	-0.339	-0.0802	1.29	-0.276 (inactive)	-0.794	-1.01	1.59 (inactive)
COC(=O)[C@]1(Cc2ccccc2N=[N+]=[N-])N=C(c2ccc(OCCCO)cc2)O[C@@H]1c1ccccc1CN=[N+]=[N-]	-1.01 (inactive)	-0.0012	22.2 (active)	9.37 (active)	-0.732 (inactive)	2.26 (inactive)	0.76	-2.97 (inactive)	0.167 (inactive)	-2.43	-3.36	-0.677	-5.59	-3.59	-3.98	-1.76	-1.07 (inactive)	-1.16	-2.61	-2.26 (inactive)
CC1(C)OB(/C=C\CC(OC(=O)c2ccncc2)c2ccccc2)OC1(C)C (stereo not given)	-0.318 (inactive)	1.24	0.777 (inactive)	-0.854 (inactive)	-0.66 (inactive)	-0.678 (inactive)	-0.119	-2.45 (inactive)	0.637 (inactive)	-5.03	-0.0116	0.282	-0.691	-0.475	-1.45	-1.27	-0.928 (inactive)	-0.194	0.343	0.0383 (inactive)
O=C1OCCC/C=C\[C@H]2OC34C=CCN(Cc5ccccc5)C(=O)[C@H]3N(CCO)C(=O)[C@@H]4C12 (stereo not given in full)	2.28 (inactive)	-0.0536	1.65 (inactive)	0.803 (inactive)	1.82 (inactive)	0.671 (inactive)	0.0012	1.7 (inactive)	0.571 (inactive)	1.68	0.457	-0.728	1.21	1.64	0.998	1.03	0.857 (inactive)	-0.0351	-0.27	0.263 (inactive)
